# Reference: article PMC11062922 (Nature Chemical Biology, 2023)
# Read-outs that look alike come from different tables or passages of the source.
# How the values were obtained:
# AURKA = settings: read-out: apparent Kd, n = 1
# CHEK1 = settings: read-out: apparent Kd, n = 1
substance,measurement,setting,value
Lestaurtinib,potency estimated from few doses,"AURKA; compound concentrations:100 nM and 1000 nM (sheet 'Lestaurtinib' of Supplementary Table 1),run:Lestaurtinib_02802_R1,Plate:MR029",16.2 nM
same,potency estimated from few doses,"AURKA; compound concentrations:100 nM and 1000 nM (sheet 'Lestaurtinib' of Supplementary Table 1),run:Lestaurtinib_02802_R2,Plate:MR029",15.9 nM
same,potency estimated from few doses,"AURKA; compound concentrations:100 nM and 1000 nM (sheet 'Lestaurtinib' of Supplementary Table 1),run:Lestaurtinib_02802_R3,Plate:MR029",14.1 nM
same,potency estimated from few doses,"AURKA; compound concentrations:100 nM and 1000 nM (sheet 'Lestaurtinib' of Supplementary Table 1),run:Lestaurtinib_02896_R1,Plate:MR030",15.4 nM
same,potency estimated from few doses,"AURKA; compound concentrations:100 nM and 1000 nM (sheet 'Lestaurtinib' of Supplementary Table 1),run:Lestaurtinib_02896_R2,Plate:MR030",16.3 nM
same,potency estimated from few doses,"AURKA; compound concentrations:100 nM and 1000 nM (sheet 'Lestaurtinib' of Supplementary Table 1),run:Lestaurtinib_02896_R3,Plate:MR030",16.2 nM
same,potency estimated from few doses,"AURKA; compound concentrations:100 nM and 1000 nM (sheet 'Lestaurtinib' of Supplementary Table 1),run:Lestaurtinib_03172_R1,Plate:MR031",17 nM
same,potency estimated from few doses,"AURKA; compound concentrations:100 nM and 1000 nM (sheet 'Lestaurtinib' of Supplementary Table 1),run:Lestaurtinib_03252_R1,Plate:MR032",16.3 nM
same,potency estimated from few doses,"AURKA; compound concentrations:100 nM and 1000 nM (sheet 'Lestaurtinib' of Supplementary Table 1),run:Lestaurtinib_03260_R1,Plate:MR033",27.5 nM
same,potency estimated from few doses,"AURKA; compound concentrations:100 nM and 1000 nM (sheet 'Lestaurtinib' of Supplementary Table 1),run:Lestaurtinib_03260_R3,Plate:MR033",22.2 nM
same,potency estimated from few doses,"CHEK1; compound concentrations:100 nM and 1000 nM (sheet 'Lestaurtinib' of Supplementary Table 1),run:Lestaurtinib_02339_R1,Plate:MR001",99.6 nM
same,potency estimated from few doses,"CHEK1; compound concentrations:100 nM and 1000 nM (sheet 'Lestaurtinib' of Supplementary Table 1),run:Lestaurtinib_02339_R2,Plate:MR001",72.8 nM
same,potency estimated from few doses,"CHEK1; compound concentrations:100 nM and 1000 nM (sheet 'Lestaurtinib' of Supplementary Table 1),run:Lestaurtinib_02339_R3,Plate:MR001",71.3 nM
same,potency estimated from few doses,"CHEK1; compound concentrations:100 nM and 1000 nM (sheet 'Lestaurtinib' of Supplementary Table 1),run:Lestaurtinib_02364_R1,Plate:MR002",67.1 nM
same,potency estimated from few doses,"CHEK1; compound concentrations:100 nM and 1000 nM (sheet 'Lestaurtinib' of Supplementary Table 1),run:Lestaurtinib_02364_R3,Plate:MR002",86.4 nM
same,potency estimated from few doses,"CHEK1; compound concentrations:100 nM and 1000 nM (sheet 'Lestaurtinib' of Supplementary Table 1),run:Lestaurtinib_02367_R2,Plate:MR003",78 nM
same,potency estimated from few doses,"CHEK1; compound concentrations:100 nM and 1000 nM (sheet 'Lestaurtinib' of Supplementary Table 1),run:Lestaurtinib_02381_R1,Plate:MR004",78.7 nM
same,potency estimated from few doses,"CHEK1; compound concentrations:100 nM and 1000 nM (sheet 'Lestaurtinib' of Supplementary Table 1),run:Lestaurtinib_02381_R3,Plate:MR004",61.8 nM
same,potency estimated from few doses,"CHEK1; compound concentrations:100 nM and 1000 nM (sheet 'Lestaurtinib' of Supplementary Table 1),run:Lestaurtinib_02407_R1,Plate:MR005",73.9 nM
same,potency estimated from few doses,"CHEK1; compound concentrations:100 nM and 1000 nM (sheet 'Lestaurtinib' of Supplementary Table 1),run:Lestaurtinib_02407_R2,Plate:MR005",71 nM
same,potency estimated from few doses,"CHEK1; compound concentrations:100 nM and 1000 nM (sheet 'Lestaurtinib' of Supplementary Table 1),run:Lestaurtinib_02422_R1,Plate:MR006",70.8 nM
same,potency estimated from few doses,"CHEK1; compound concentrations:100 nM and 1000 nM (sheet 'Lestaurtinib' of Supplementary Table 1),run:Lestaurtinib_02422_R2,Plate:MR006",31 nM
same,potency estimated from few doses,"CHEK1; compound concentrations:100 nM and 1000 nM (sheet 'Lestaurtinib' of Supplementary Table 1),run:Lestaurtinib_02422_R3,Plate:MR006",76.2 nM
same,potency estimated from few doses,"CHEK1; compound concentrations:100 nM and 1000 nM (sheet 'Lestaurtinib' of Supplementary Table 1),run:Lestaurtinib_02437_R2,Plate:MR007",67.9 nM
same,potency estimated from few doses,"CHEK1; compound concentrations:100 nM and 1000 nM (sheet 'Lestaurtinib' of Supplementary Table 1),run:Lestaurtinib_02437_R3,Plate:MR007",17.2 nM
same,potency estimated from few doses,"CHEK1; compound concentrations:100 nM and 1000 nM (sheet 'Lestaurtinib' of Supplementary Table 1),run:Lestaurtinib_02438_R2,Plate:MR008",88.5 nM
same,potency estimated from few doses,"CHEK1; compound concentrations:100 nM and 1000 nM (sheet 'Lestaurtinib' of Supplementary Table 1),run:Lestaurtinib_02438_R3,Plate:MR008",99.8 nM
same,potency estimated from few doses,"CHEK1; compound concentrations:100 nM and 1000 nM (sheet 'Lestaurtinib' of Supplementary Table 1),run:Lestaurtinib_02443_R2,Plate:MR009",94.3 nM
same,potency estimated from few doses,"CHEK1; compound concentrations:100 nM and 1000 nM (sheet 'Lestaurtinib' of Supplementary Table 1),run:Lestaurtinib_02473_R1,Plate:MR010",72.2 nM
same,potency estimated from few doses,"CHEK1; compound concentrations:100 nM and 1000 nM (sheet 'Lestaurtinib' of Supplementary Table 1),run:Lestaurtinib_02473_R2,Plate:MR010",70.2 nM
same,potency estimated from few doses,"CHEK1; compound concentrations:100 nM and 1000 nM (sheet 'Lestaurtinib' of Supplementary Table 1),run:Lestaurtinib_02482_R1,Plate:MR011",78 nM
same,potency estimated from few doses,"CHEK1; compound concentrations:100 nM and 1000 nM (sheet 'Lestaurtinib' of Supplementary Table 1),run:Lestaurtinib_02482_R3,Plate:MR011",92.6 nM
same,potency estimated from few doses,"CHEK1; compound concentrations:100 nM and 1000 nM (sheet 'Lestaurtinib' of Supplementary Table 1),run:Lestaurtinib_02487_R1,Plate:MR012",69.6 nM
same,potency estimated from few doses,"CHEK1; compound concentrations:100 nM and 1000 nM (sheet 'Lestaurtinib' of Supplementary Table 1),run:Lestaurtinib_02487_R2,Plate:MR012",86.9 nM
same,potency estimated from few doses,"CHEK1; compound concentrations:100 nM and 1000 nM (sheet 'Lestaurtinib' of Supplementary Table 1),run:Lestaurtinib_02487_R3,Plate:MR012",87.7 nM
same,potency estimated from few doses,"CHEK1; compound concentrations:100 nM and 1000 nM (sheet 'Lestaurtinib' of Supplementary Table 1),run:Lestaurtinib_02496_R1,Plate:MR013",92.6 nM
same,potency estimated from few doses,"CHEK1; compound concentrations:100 nM and 1000 nM (sheet 'Lestaurtinib' of Supplementary Table 1),run:Lestaurtinib_02496_R2,Plate:MR013",79.6 nM
same,potency estimated from few doses,"CHEK1; compound concentrations:100 nM and 1000 nM (sheet 'Lestaurtinib' of Supplementary Table 1),run:Lestaurtinib_02566_R1,Plate:MR014",88.2 nM
same,potency estimated from few doses,"CHEK1; compound concentrations:100 nM and 1000 nM (sheet 'Lestaurtinib' of Supplementary Table 1),run:Lestaurtinib_02566_R2,Plate:MR014",75.6 nM
same,potency estimated from few doses,"CHEK1; compound concentrations:100 nM and 1000 nM (sheet 'Lestaurtinib' of Supplementary Table 1),run:Lestaurtinib_02566_R3,Plate:MR014",66.8 nM
same,potency estimated from few doses,"CHEK1; compound concentrations:100 nM and 1000 nM (sheet 'Lestaurtinib' of Supplementary Table 1),run:Lestaurtinib_02572_R1,Plate:MR015",89.7 nM
same,potency estimated from few doses,"CHEK1; compound concentrations:100 nM and 1000 nM (sheet 'Lestaurtinib' of Supplementary Table 1),run:Lestaurtinib_02584_R1,Plate:MR017",76.9 nM
same,potency estimated from few doses,"CHEK1; compound concentrations:100 nM and 1000 nM (sheet 'Lestaurtinib' of Supplementary Table 1),run:Lestaurtinib_02584_R3,Plate:MR017",87.5 nM
